Experiment [1] is described as follows: NCI Yeast Anticancer Drug Screen. Data for the rad50 strain (AID 155).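 Also: 0% = growth of vehicle-only cultures of the same strain.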 To be noted: S. cerevisiae rad50 strain growth inhibition, stronger effect = higher value. An outline of the steps: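 Cells are treated with compound, grown, and their growth is then scored against vehicle-only cultures of the same repair-deficient yeast strain.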
Experiment [2] can be described thus: NCI Yeast Anticancer Drug Screen. Data for the sgs1 mgt1 strain (AID 161).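 Also: 0% = growth of cultures given vehicle only.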 To be noted: S. cerevisiae sgs1 mgt1 strain, stronger effect = higher value. An outline of the steps:
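Percent growth inhibition was derived by comparing compound-exposed mutant yeast with vehicle-exposed cultures. The strain carries alterations in DNA damage repair.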

Experiment [3] can be described thus: NCI Yeast Anticancer Drug Screen. Data for the cln2 rad14 strain (AID 165).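 Also: 0% = growth equal to vehicle treated cultures.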 To be noted: S. cerevisiae cln2 rad14 strain, stronger effect = higher value. In outline:
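Growth inhibition, relative to vehicle-treated controls, is the read-out. The test organism is a yeast strain with defined genetic alterations, cln2 rad14.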

Experiment [4] can be described thus: NCI Yeast Anticancer Drug Screen. Data for the bub3 strain (AID 167). The settings on record: S. cerevisiae bub3 mutant strain, stronger effect = higher value. An outline of the steps:
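Part of a panel of yeast mutants defective in DNA damage repair or cell cycle regulation. Each strain is grown with compound, and inhibition is calculated relative to solvent-treated cultures.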

The nature of experiment [5]: NCI Yeast Anticancer Drug Screen. Data for the mlh1 rad18 strain (AID 175). To be noted: S. cerevisiae mlh1 rad18 strain growth inhibition, stronger effect = higher value. An outline of the steps: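 Cells of a genetically altered yeast strain, deficient in DNA damage repair, were treated with compound. Their growth was then compared with that of vehicle-treated cultures to give inhibition.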

Experiment [6] in a line: NCI Yeast Anticancer Drug Screen. Data for the mec2-1 strain (AID 157). To be noted: S. cerevisiae mec2-1 strain, stronger effect = higher value. In outline:
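Growth inhibition is read against vehicle-treated controls after compound exposure of the mec2-1 yeast strain, which is defective in DNA damage repair or cell cycle control.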

The mark [7] stands for this setting: at 5.0 µM (retest, dose inferred, filed as 0.5).
Setting [8] is: at 50.0 µM (retest, dose inferred, filed as 5.0).

The structures appear in SMILES notation. “And” between values parts separate entries of the source, which are not always exact repeats. Identical values can stand only once. The panel holds about 79,000 compounds, 15% with a hit somewhere; the sample as a whole holds those more often. Some structures have more than one record in an assay (separate samples or runs), and their calls can disagree. The source made the active and inactive calls. Rule as the data show it: active = growth inhibition above about 70%; inactive = the rest. Where a SMILES comes first, the peptide text is derived from it. [ ]: non-standard residue; d: D form. ξ: configuration not given here. ξI = CCC(C)C(N)C(=O)O

For the molecule `C[C@H]1CC[C@H]([C@@H](C)[C@H]2[C@@H](O)C[C@H]3[C@@H]4CC[C@H]5C[C@@H](O)CC[C@]5(C)[C@H]4CC[C@]23C)NC1`, the growth inhibition in experiment [1] (setting [7]) is 32% (inactive) and 5% (inactive); in experiment [1] (setting [8]) it was 94% (active) and 96% (active); in experiment [1] (at 50.0 µM), 91.3% (active) and 88.7% (active); in experiment [2] (setting [7]), 23% (inactive) and 4% (inactive); in experiment [2] (setting [8]) it was 98% (active) and 94% (active); in experiment [2] (at 50.0 µM), 92.5% (active) and 85.7% (active). Besides, the growth inhibition in experiment [3] (setting [7]) is 23% (inactive) and 1% (inactive); in experiment [3] (setting [8]), 97% (active) and 60% (inactive); in experiment [3] (at 50.0 µM), 91% (active) and 88.3% (active); in experiment [4] (setting [7]), 24% (inactive) and 0% (inactive); in experiment [4] (setting [8]), 98% (active) and 92% (active); in experiment [4] (at 50.0 µM), 92.1% (active) and 89.3% (active). Further, the growth inhibition in experiment [5] (setting [7]) was 28% (inactive) and -4% (inactive); in experiment [5] (setting [8]), 97% (active) and 98% (active); in experiment [5] (at 50.0 µM), 84.5% (active) and 89.2% (active).

As for `OC1C(O)C(O)C(O)C(O)C1O` (stereo not given), the growth inhibition in experiment [4] (at 50.0 µM) is 0.4% (inactive) [middle of 5 runs]; in experiment [5] (at 50.0 µM) it was 4.3% (inactive) [middle of 5 runs].

Consider `CC1C[C@]2(C)C(=O)Nc3ccccc3[C@@H]2Nc2ccccc21` (stereo not given in full), for which the growth inhibition in experiment [1] (setting [7]) was 6% (inactive); in experiment [1] (setting [8]), 36% (inactive); in experiment [1] (at 50.0 µM) it was 91.1% (active); in experiment [2] (setting [7]) it was 22% (inactive); in experiment [2] (setting [8]), 14% (inactive); in experiment [2] (at 50.0 µM) it was 93.2% (active). For the same molecule, the growth inhibition was -6% (inactive) in experiment [3] (setting [7]); 57% (inactive) in experiment [3] (setting [8]); 89.5% (active) in experiment [3] (at 50.0 µM); 16% (inactive) in experiment [5] (setting [7]); 43% (inactive) in experiment [5] (setting [8]); 89.2% (active) in experiment [5] (at 50.0 µM).

Regarding `O=C(O)C1CC(O)CN1` (stereo not given), the growth inhibition in experiment [1] (at 50.0 µM) was 26.6% (inactive) and 12.2% (inactive) and -2.5% (inactive); in experiment [6] (at 50.0 µM) it was -9.75% (inactive) and 11.6% (inactive) and -22.9% (inactive); in experiment [2] (at 50.0 µM), 31.4% (inactive) and 15.3% (inactive) and 1.95% (inactive); in experiment [3] (at 50.0 µM), -4.7% (inactive) and 4.45% (inactive) and -18.1% (inactive); in experiment [4] (at 50.0 µM), 23.1% (inactive) and 13.8% (inactive) and 2.75% (inactive); in experiment [5] (at 50.0 µM), 30.6% (inactive) and 13.9% (inactive) and 1.9% (inactive).

Consider `NCCCC(=O)O`, for which the growth inhibition in experiment [1] (at 50.0 µM) is -5.85% (inactive) [middle of 4 runs]; in experiment [3] (at 50.0 µM), 6.95% (inactive) [middle of 4 runs]; in experiment [4] (at 50.0 µM), -15.2% (inactive) [middle of 4 runs].

With `OCC(O)C(O)C(O)C(O)CO` (stereo not given) (tested in a mixture with another compound), the growth inhibition in experiment [2] (at 50.0 µM) was 0.35% (inactive) [middle of 6 runs]; in experiment [5] (at 50.0 µM), 13.2% (inactive) [middle of 6 runs].

As for `CCN(CC)c1ccc(NC(C(=O)c2ccccc2)c2ccccc2)cc1` (stereo not given), the growth inhibition in experiment [1] (setting [7]) is 99% (active) and 2% (inactive); in experiment [1] (setting [8]), 99% (active) and 46% (inactive); in experiment [1] (at 50.0 µM) it was 99.4% (active) and 54.9% (inactive); in experiment [2] (setting [7]), 100% (active) and 8% (inactive); in experiment [2] (setting [8]), 100% (active) and 83% (active); in experiment [2] (at 50.0 µM), 99.2% (active) and 81.2% (active). Also, the growth inhibition in experiment [3] (setting [7]) is 98% (active) and 0% (inactive); in experiment [3] (setting [8]), 99% (active) and 7% (inactive); in experiment [3] (at 50.0 µM) it was 98.7% (active) and 42.6% (inactive); in experiment [4] (setting [7]), 100% (active) and 2% (inactive); in experiment [4] (setting [8]) it was 99% (active) and 44% (inactive); in experiment [4] (at 50.0 µM), 99.2% (active) and 53.5% (inactive). For the same molecule, the growth inhibition in experiment [5] (setting [7]) is 99% (active) and 2% (inactive); in experiment [5] (setting [8]), 99% (active) and 46% (inactive); in experiment [5] (at 50.0 µM), 98.5% (active) and 68.2% (inactive).

Take `CCC(C)C(NC(=O)CN)C(=O)O` (stereo not given) (H-Gly-[ξI]-OH): the growth inhibition is 6.95% (inactive) [middle of 4 runs] in experiment [1] (at 50.0 µM), -3% (inactive) [middle of 4 runs] in experiment [6] (at 50.0 µM) and -17.8% (inactive) [middle of 4 runs] in experiment [5] (at 50.0 µM).

As for `Cc1c(Cl)cccc1NC(=O)CC1Sc2ccccc2NC1=O` (stereo not given), the growth inhibition in experiment [6] (setting [7]) was -7% (inactive); in experiment [6] (setting [8]), 52% (inactive); in experiment [6] (at 50.0 µM), -6.7% (inactive) and 44.2% (inactive); in experiment [2] (setting [7]), 2% (inactive); in experiment [2] (setting [8]), 38% (inactive); in experiment [2] (at 50.0 µM), -22.2% (inactive) and 55% (inactive). The growth inhibition in experiment [3] (setting [7]) is 8% (inactive); in experiment [3] (setting [8]) it was 49% (inactive); in experiment [3] (at 50.0 µM) it was -1.1% (inactive) and 27.8% (inactive); in experiment [4] (setting [7]) it was 4% (inactive); in experiment [4] (setting [8]) it was 83% (active); in experiment [4] (at 50.0 µM), 1.6% (inactive) and 49.8% (inactive). For the same molecule, the growth inhibition is -1% (inactive) in experiment [5] (setting [7]); 77% (active) in experiment [5] (setting [8]); 6.5% (inactive) and 83% (active) in experiment [5] (at 50.0 µM).

As to `COc1cccc2c1C(=O)c1c(O)c3c(c(O)c1C2=O)C[C@@](O)(C(C)=O)C[C@@H]3OC1CC(N)C(O)C(C)O1` (stereo not given in full), the growth inhibition in experiment [1] (setting [7]) was 32% (inactive); in experiment [1] (setting [8]), 91% (active); in experiment [6] (setting [7]), -11% (inactive); in experiment [6] (setting [8]) it was 90% (active); in experiment [2] (setting [7]), 8% (inactive); in experiment [2] (setting [8]), 93% (active). Also, the growth inhibition in experiment [3] (setting [7]) was 23% (inactive); in experiment [3] (setting [8]), 85% (active); in experiment [4] (setting [7]), 7% (inactive); in experiment [4] (setting [8]), 93% (active); in experiment [5] (setting [7]) it was 7% (inactive); in experiment [5] (setting [8]), 88% (active).

Consider `Oc1cccc2c1-c1ccccc1C2`, for which the growth inhibition is -6% (inactive) in experiment [1] (setting [7]); 96% (active) in experiment [1] (setting [8]); 98.8% (active) in experiment [1] (at 50.0 µM); -7% (inactive) in experiment [2] (setting [7]); 97% (active) in experiment [2] (setting [8]); 98.4% (active) in experiment [2] (at 50.0 µM). Besides, the growth inhibition in experiment [3] (setting [7]) was -4% (inactive); in experiment [3] (setting [8]), 83% (active); in experiment [3] (at 50.0 µM), 96.8% (active); in experiment [4] (setting [7]), 32% (inactive); in experiment [4] (setting [8]), 97% (active); in experiment [4] (at 50.0 µM), 98.4% (active). Besides, the growth inhibition was 9% (inactive) in experiment [5] (setting [7]), 98% (active) in experiment [5] (setting [8]) and 98.1% (active) in experiment [5] (at 50.0 µM).
